Source: PubChem BioAssay AID1259415 (National Center for Advancing Translational Sciences (NCATS), 2018)
In all, about 410,000 compounds went through this assay and about 18,000 (4.4%) were called active. Roughly 7% stayed inconclusive and do not appear here. Only a selection was taken, and actives are over-represented in it overall. Unmarked numbers belong to inactive results. No stated cut-off is given here; in the data, active means activity change below about -60%; inconclusive means no clear call, values can overlap the other calls; inactive means above about -39%.

test: qHTS Assay for inhibitors of the human cytomegalovirus (HCMV); conditions: HFF cells, HCMV-luciferase reporter, 72 h; at 57.5 µM; stronger effect = lower value
Procedure, shortened: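 Screen run at 2 compound doses on HFFs infected with reporter HCMV, MOI 1 PFU/cell. Luciferase activity from cell lysates at 72 h post infection gave inhibition relative to buffer-only and Salinomycin wells.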
On the % scale 0 is the no-effect control and ±100 the full control effect.

Q: With `O=C(c1ccc2c(c1)N(Cc1ccccc1F)C(=O)c1ccccc1S2(=O)=O)N1CCOCC1` as the molecule, how does the activity change, negative = inhibition read?
A: 5.01%

Q: For `Cc1cccc(N2CCN(C(=O)Cn3ncc4c5ccccc5n(C)c4c3=O)CC2C)c1` (centres undefined), which activity change, negative = inhibition is on record?
A: 17.6%

Q: With `C=CCNC(=S)NNc1ncnc2sc3c(c12)CC(C)(C)OC3` as the molecule, how does the activity change, negative = inhibition read?
A: -105% (active)

Q: Which activity change, negative = inhibition does the source give for `O=C(/C=C/c1ccccc1)Oc1coc(CSc2ncccn2)cc1=O` here?
A: 9.32%

Q: For `Cc1ccc2cccc(NC(=O)c3cccc4ccccc34)c2n1`, which activity change, negative = inhibition is on record?
A: -10.4%

Q: For `COc1ccc(C)cc1S(=O)(=O)N(CC(=O)Nc1cccc([N+](=O)[O-])c1)c1ccc(C)cc1`, which activity change, negative = inhibition is on record?
A: -7.9%

Q: For `COc1cnc(-c2ccccn2)nc1Oc1ccc(C(C)(C)C)cc1`, which activity change, negative = inhibition is on record?
A: -82.7% (active)

Q: With `O=C(CSc1ccccn1)N1CCN(S(=O)(=O)c2ccc(Cl)cc2)CC1` as the molecule, how does the activity change, negative = inhibition read?
A: -33.6%

Q: With `CN(c1ccccc1)c1nc(N)c([N+](=O)[O-])c(NCc2ccco2)n1` as the molecule, how does the activity change, negative = inhibition read?
A: -22.9%

Q: Which activity change, negative = inhibition does the source give for `Cc1ccc(S(=O)(=O)c2nc(-c3ccco3)oc2SCC(=O)Nc2ccc(F)cc2)cc1` here?
A: 1.94%

Q: Which activity change, negative = inhibition does the source give for `CC(C)c1ccc(NC(=O)Cn2c3ncccc3c(=O)n2-c2ccccc2)cc1` here?
A: 8.47%

Q: Which activity change, negative = inhibition does the source give for `CC(C)(C)c1ccc(C(=O)NCC(c2ccc(Cl)cc2)N2CCOCC2)cc1` (centres undefined) here?
A: -1.98%

Q: Which activity change, negative = inhibition does the source give for `CCOc1cc(/C=C(/C#N)c2ccc(Cl)cc2)cc(Cl)c1OCC(=O)O` here?
A: -79.4% (active)

Q: For `COc1ccccc1CNCc1ccc(C(=O)O)s1`, which activity change, negative = inhibition is on record?
A: -9.76%

Q: For `Cc1ccn(-c2cccc(-n3ccc(C)n3)n2)n1`, which activity change, negative = inhibition is on record?
A: 65.3%

Q: For `CSc1ncnc2c1ncn2CCCNCc1ccco1`, which activity change, negative = inhibition is on record?
A: 11.8%

Q: Which activity change, negative = inhibition does the source give for `COc1ccc(C2C(=O)N(C3CCCCC3)CC(=O)N2Cc2ccccc2Cl)cc1OC` (centres undefined) here?
A: -0.212%

Q: For `Cc1ccc(C(=O)NNC(=O)c2ccncc2)cc1S(=O)(=O)N1CCCCC1`, which activity change, negative = inhibition is on record?
A: -15.8%

Q: For `COc1ccccc1N1CCN(c2ncnc3onc(-c4ccc(F)cc4)c23)CC1`, which activity change, negative = inhibition is on record?
A: -11.8%

Q: For `COc1ccc(NC(=O)CCCN2C(=O)CCn3nc(-c4cn(C)c5ccccc45)cc32)cc1OC`, which activity change, negative = inhibition is on record?
A: -28.9%

Q: With `CCOc1ccc(NS(=O)(=O)c2ccc(N)cc2)nn1` as the molecule, how does the activity change, negative = inhibition read?
A: -10.2%

Q: With `Cc1ccc(-c2csc(NC(=O)C3=COCCO3)n2)cc1C` as the molecule, how does the activity change, negative = inhibition read?
A: -61.5% (active)

Q: With `COCCCn1c(C(=O)NC2CCCCC2)cc2c(=O)n3cccc(C)c3nc21` as the molecule, how does the activity change, negative = inhibition read?
A: 1.95%

Q: For `Cn1nnc2c(N3CCN(c4ccccc4)CC3)ncnc21`, which activity change, negative = inhibition is on record?
A: -1.12%

Q: With `Cc1oc(-c2ccccc2F)nc1CN1CCC(C(=O)NCCc2ccc(Cl)cc2)CC1` as the molecule, how does the activity change, negative = inhibition read?
A: 0.215%

Q: With `Cc1ccc2oc3c(c(=O)c2c1)C(c1ccc([N+](=O)[O-])cc1)N(CCCN1CCOCC1)C3=O` (centres undefined) as the molecule, how does the activity change, negative = inhibition read?
A: 40.9%

Q: Which activity change, negative = inhibition does the source give for `CCOc1cccc(CC(=O)N2CCc3c([nH]c4ccccc34)C2c2ccc(OC)cc2)c1OCC` (centres undefined) here?
A: 31.4%

Q: Which activity change, negative = inhibition does the source give for `Cc1ccc(S(=O)(=O)N2CCC(C(=O)NCCC3=CCCCC3)CC2)cc1C` here?
A: -15.1%

Q: Which activity change, negative = inhibition does the source give for `Cn1c(Cc2cccc3ccccc23)nnc1SCC(=O)N1CCN(c2cccc(Cl)c2)CC1` here?
A: -71.4% (active)

Q: With `CCc1ccc(C(=O)NNC(=O)C2CCN(c3ncnc4sc(C)c(C)c34)CC2)cc1` as the molecule, how does the activity change, negative = inhibition read?
A: -65.2% (active)

Q: For `Cn1c(=O)oc2cc(S(=O)(=O)NCCC(=O)NCc3ccccc3Cl)ccc21`, which activity change, negative = inhibition is on record?
A: -30.3%

Q: Which activity change, negative = inhibition does the source give for `COc1ccc(-c2nc3sc(CCNC(=O)C(C)(C)C)c(C)n3n2)cc1` here?
A: -21.2%

Q: With `COCCNC(=O)c1ccc2c(c1)N(Cc1cccc(Cl)c1)C(=O)c1ccccc1S2(=O)=O` as the molecule, how does the activity change, negative = inhibition read?
A: 5.49%

Q: Which activity change, negative = inhibition does the source give for `CCOC(=O)c1c(N)n(-c2cccc(C)c2C)c2nc3ccccc3nc12` here?
A: 3.84%

Q: For `S=C(Nc1ccc2c(c1)OCO2)N1CCCC1`, which activity change, negative = inhibition is on record?
A: 17.6%

Q: With `CCC(C(=O)Nc1cc(OC)ccc1OC)n1c(=O)c(C(F)(F)F)nc2ccccc21` (centres undefined) as the molecule, how does the activity change, negative = inhibition read?
A: -4.66%

Q: Which activity change, negative = inhibition does the source give for `Cc1ccccc1C(=O)N(Cc1ccc(N(C)C)cc1)CC1CCCO1` (centres undefined) here?
A: -18.1%

Q: Which activity change, negative = inhibition does the source give for `COc1ccc(C(CNC(=O)c2ccc(NS(=O)(=O)c3ccc(F)c(C)c3)cc2)N(C)C)cc1` (centres undefined) here?
A: -9.49%

Q: Which activity change, negative = inhibition does the source give for `O=C1NC(=O)N(CCc2ccc(F)cc2)C(=O)/C1=C/C=C/c1ccccc1` here?
A: -71.6% (active)

Q: With `CCCc1nc(SCC(=O)N2CCCC2)c2c(=O)n(C)c(=O)n(C)c2n1` as the molecule, how does the activity change, negative = inhibition read?
A: -70.5% (active)

Q: For `COc1cccc(-c2n[nH]c3c2C(c2cccc(O)c2)N(C)C3=O)c1` (centres undefined), which activity change, negative = inhibition is on record?
A: 179%

Q: For `CCOc1ccccc1NC(=O)COc1ccc(S(=O)(=O)N2CCCC2)cc1`, which activity change, negative = inhibition is on record?
A: -21%

Q: For `CN(CCc1cnn(C)c1)Cc1cn(C)nc1-c1ccccc1F`, which activity change, negative = inhibition is on record?
A: 5.69%

Q: Which activity change, negative = inhibition does the source give for `O=C(CN1C(=O)c2ccccc2S1(=O)=O)N1CCc2ccccc21` here?
A: -93.9% (active)
